Source: PubChem BioAssay
Activity calls are given as the source filed them.

Tests used:
Albumin (Bos taurus) = Albumin (Bos taurus) (UniProt P02769); assay: bovine serum albumin binders on microarray, profiling panel, artefact control for SMM control protein annotation, biochemical, small-molecule microarray, Alexa647 label, 635/667 nm fluorescence (AID 1118); details: BSA-A647 binding, fluorescence 635 nm, higher = more signal;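 further: score merges 667 nm emission intensity and signal-to-noise per printed compound spot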
[1] = small-molecule microarray binders of probe aXIP, primary screen, biochemical, NeuroSMM set, 635/667 nm fluorescence (AID 1119); details: higher = more signal, called active from +8 up or from −8 down;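 further: probe is the protein aXip251-270 applied at 1 µg/mL to compound-printed slides; binding of probe to printed compounds measured as 667 nm fluorescence plus signal to noise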
[2] = small-molecule binders of probe aNOTCH3, primary screen, biochemical, small-molecule microarray, 635/667 nm fluorescence (AID 1120); details: higher = more signal;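 further: probe is a biotin-tagged antibody raised against NOTCH3 rather than NOTCH3 protein; score merges spot fluorescence near 667 nm with spot signal to noise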
[3] = small-molecule binders of probe aNOTCH2, primary screen, biochemical, small-molecule microarray, 635/667 nm fluorescence (AID 1121); details: higher = more signal;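 further: score merges feature fluorescence read at 667 nm with its signal to noise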
[4] = target: Carbonic anhydrase 2 (Homo sapiens) (UniProt P00918); assay: CAII small-molecule binders, profiling panel, biochemical, small-molecule microarray, Alexa647-labelled CAII (AID 1122); details: CAII-A647 binding fluorescence, higher = more signal
[5] = COS7 lysate on small-molecule microarray, probe aHis, 635 nm (AID 1123); details: COS7 cell lysate, fluorescence, higher = more signal;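 further: z-score combines 667nm fluorescence intensity with signal-to-noise per printed compound spot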
[6] = compound binding in COS7 lysate, probe aLAP1, primary screen, cell lysate, small-molecule microarray (AID 1124); details: probe aLAP1, fluorescence, higher = more signal;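 further: lysate comes from COS7 cells expressing LAP1 and is applied at 0.3 µg/mL; score merges spot fluorescence near 667 nm with signal-to-noise over triplicate slides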
Sam68 (KHDRBS1) = assay: Sam68 small-molecule binders, primary screen, biochemical, small-molecule microarray, 635 nm fluorescence (AID 1125); details: small-molecule microarray binding, higher = more signal;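 further: score merges 667 nm channel intensity with signal to noise over triplicate slides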
[7] = tested on: Chordin-like protein 2 (CHRDL2); assay: CHRDL2 small-molecule binders, primary screen, biochemical, small-molecule microarray, 635 nm fluorescence (AID 1126); details: small-molecule microarray binding, fluorescence 635 nm; higher = more signal;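 further: printed compound slides probed with Chrdl2 protein at 4 µg/mL for 1 h at 4 C; score merges 667 nm emission intensity with signal to noise over three replicate slides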
[8] = target: Concanavalin-A (Canavalia ensiformis) (UniProt P02866); assay: ConA small-molecule binders, primary screen, artefact control for SMM control protein annotation, biochemical, small-molecule microarray, Alexa647 label, 635 nm (AID 1127); details: ConA-A647 binding fluorescence, higher = more signal;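 further: z combines 667 nm emission intensity with signal-to-noise across three replicate slides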
[9] = anti-His antibody binders, primary screen, artefact control for SMM control protein annotation, biochemical, small-molecule microarray, 635 nm fluorescence (AID 1128); details: anti-His Alexa647 antibody binding, higher = more signal;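 further: score merges feature fluorescence with signal-to-noise for each printed compound spot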
[10] = tested on: Human papillomavirus type 1a E7 protein (residues 1-88); assay: HPV1a E7 small-molecule binders, primary screen, biochemical, small-molecule microarray, residues 1-88, 635 nm (AID 1129); details: small-molecule microarray binding, fluorescence 635 nm; higher = more signal
[11] = target: Focal adhesion kinase 1 (Homo sapiens) (UniProt Q05397); assay: small-molecule microarray binders of FAK, primary screen, biochemical, 635/667 nm fluorescence, BSA, DTT (AID 1130); details: PTK2 binding, 635 nm fluorescence, higher = more signal;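 further: composite of spot emission at 667 nm and signal to noise over triplicate slides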
[12] = tested on: Fibrinogen (Alexa647-labelled); assay: fibrinogen binders on compound microarrays, profiling panel, artefact control for SMM control-protein annotation, biochemical, small-molecule microarray, 635/667 nm fluorescence (AID 1131); details: fibrinogen-A647 binding fluorescence, higher = more signal;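 further: z-score merges 667 nm fluorescence with per-spot signal-to-noise over triplicate slides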
[13] = target: Follistatin (Homo sapiens) (UniProt P19883); assay: follistatin binders on small-molecule microarrays, primary screen, biochemical, small-molecule microarray, 635/667 nm fluorescence (AID 1132); details: FST binding, 635 nm fluorescence, higher = more signal
[14] = target: Fibroblast growth factor 2 (Homo sapiens) (UniProt P09038); assay: FGF2 binders on small-molecule microarrays, primary screen, biochemical, small-molecule microarray, 635/667 nm fluorescence (AID 1133); details: small-molecule microarray binding, FGF2, fluorescence 635/667; higher = more signal
[15] = mitochondrial membrane potential change in A549 cells, profiling panel, cell-based, JC-1 fluorescence, basal, 24 h, 100 nL (AID 1138); details: higher = more signal;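 further: A549 lung adenocarcinoma cells under basal conditions with no added stimulus; test concentration not given here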
Lefty1 = Lefty1 binders on small-molecule microarrays, primary screen, biochemical, small-molecule microarray, 635/667 nm fluorescence (AID 1139); details: small-molecule microarray binding, fluorescence 635/667; higher = more signal
[16] = tested on: wheat germ agglutinin (Triticum aestivum), Alexa647-labelled; assay: wheat germ agglutinin binders on compound microarrays, profiling panel, artefact control for SMM control-protein annotation, biochemical, small-molecule microarray, 635/667 nm fluorescence (AID 1140); details: WGA-A647 binding, 635 nm fluorescence, higher = more signal;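 further: score merges 667 nm feature emission with signal to noise over triplicate slides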
[17] = target: Luciferin 4-monooxygenase (Photinus pyralis) (UniProt P08659); assay: firefly luciferase enzyme inhibitors, primary screen, biochemical, luminescence, purified enzyme, 2006 set (AID 1141); details: SteadyGlo luminescence, 30 min, higher = more signal, called active from +8 up or from −8 down;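 further: cell-free assay with purified firefly luciferase at 100 ng per well in PBS; test concentration not given here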
Sequence of Luciferin 4-monooxygenase (Photinus pyralis) (P08659 whole entry, looked up): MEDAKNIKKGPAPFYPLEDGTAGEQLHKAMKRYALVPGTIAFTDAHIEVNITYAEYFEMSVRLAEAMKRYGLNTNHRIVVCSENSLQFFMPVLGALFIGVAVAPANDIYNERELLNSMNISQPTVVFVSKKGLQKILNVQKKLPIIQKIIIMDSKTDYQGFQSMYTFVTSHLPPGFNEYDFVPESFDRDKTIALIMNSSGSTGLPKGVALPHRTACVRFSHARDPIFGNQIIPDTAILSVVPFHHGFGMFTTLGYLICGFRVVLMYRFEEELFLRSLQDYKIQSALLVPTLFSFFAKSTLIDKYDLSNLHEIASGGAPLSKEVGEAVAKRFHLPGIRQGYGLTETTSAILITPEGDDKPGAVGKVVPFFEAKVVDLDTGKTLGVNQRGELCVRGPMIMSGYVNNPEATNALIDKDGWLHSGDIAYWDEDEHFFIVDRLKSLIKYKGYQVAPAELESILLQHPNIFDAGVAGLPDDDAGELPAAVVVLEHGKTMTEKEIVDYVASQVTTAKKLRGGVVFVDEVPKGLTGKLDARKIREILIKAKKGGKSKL

Sequence of Concanavalin-A (Canavalia ensiformis) (P02866 whole entry, looked up): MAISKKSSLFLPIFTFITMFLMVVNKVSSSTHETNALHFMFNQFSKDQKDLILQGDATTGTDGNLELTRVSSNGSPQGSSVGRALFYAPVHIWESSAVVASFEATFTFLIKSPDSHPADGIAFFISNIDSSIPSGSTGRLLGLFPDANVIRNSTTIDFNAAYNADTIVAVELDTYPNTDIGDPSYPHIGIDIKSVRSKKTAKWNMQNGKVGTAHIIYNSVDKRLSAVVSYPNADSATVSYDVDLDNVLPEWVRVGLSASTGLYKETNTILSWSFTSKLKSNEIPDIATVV
Sequence of Fibroblast growth factor 2 (Homo sapiens) (P09038 whole entry, looked up): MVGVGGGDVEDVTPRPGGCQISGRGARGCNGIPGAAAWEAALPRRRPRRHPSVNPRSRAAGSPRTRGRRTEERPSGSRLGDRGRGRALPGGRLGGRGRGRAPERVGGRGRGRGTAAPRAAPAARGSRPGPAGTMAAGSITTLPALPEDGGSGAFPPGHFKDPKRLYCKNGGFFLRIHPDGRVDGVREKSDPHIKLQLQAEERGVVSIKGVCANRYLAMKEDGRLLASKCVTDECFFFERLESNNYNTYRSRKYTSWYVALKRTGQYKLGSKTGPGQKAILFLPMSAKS
Sequence of Follistatin (Homo sapiens) (P19883 whole entry, looked up): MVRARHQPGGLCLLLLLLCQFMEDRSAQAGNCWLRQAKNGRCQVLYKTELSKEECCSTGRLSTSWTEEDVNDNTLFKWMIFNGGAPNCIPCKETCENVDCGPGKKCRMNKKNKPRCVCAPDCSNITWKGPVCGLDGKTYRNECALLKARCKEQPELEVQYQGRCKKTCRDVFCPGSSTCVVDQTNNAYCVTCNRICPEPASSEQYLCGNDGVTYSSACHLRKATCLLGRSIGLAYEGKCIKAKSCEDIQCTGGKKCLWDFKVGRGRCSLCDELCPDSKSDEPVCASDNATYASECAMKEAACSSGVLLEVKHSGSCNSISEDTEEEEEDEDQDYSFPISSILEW
Sequence of Focal adhesion kinase 1 (Homo sapiens) (Q05397 whole entry, looked up): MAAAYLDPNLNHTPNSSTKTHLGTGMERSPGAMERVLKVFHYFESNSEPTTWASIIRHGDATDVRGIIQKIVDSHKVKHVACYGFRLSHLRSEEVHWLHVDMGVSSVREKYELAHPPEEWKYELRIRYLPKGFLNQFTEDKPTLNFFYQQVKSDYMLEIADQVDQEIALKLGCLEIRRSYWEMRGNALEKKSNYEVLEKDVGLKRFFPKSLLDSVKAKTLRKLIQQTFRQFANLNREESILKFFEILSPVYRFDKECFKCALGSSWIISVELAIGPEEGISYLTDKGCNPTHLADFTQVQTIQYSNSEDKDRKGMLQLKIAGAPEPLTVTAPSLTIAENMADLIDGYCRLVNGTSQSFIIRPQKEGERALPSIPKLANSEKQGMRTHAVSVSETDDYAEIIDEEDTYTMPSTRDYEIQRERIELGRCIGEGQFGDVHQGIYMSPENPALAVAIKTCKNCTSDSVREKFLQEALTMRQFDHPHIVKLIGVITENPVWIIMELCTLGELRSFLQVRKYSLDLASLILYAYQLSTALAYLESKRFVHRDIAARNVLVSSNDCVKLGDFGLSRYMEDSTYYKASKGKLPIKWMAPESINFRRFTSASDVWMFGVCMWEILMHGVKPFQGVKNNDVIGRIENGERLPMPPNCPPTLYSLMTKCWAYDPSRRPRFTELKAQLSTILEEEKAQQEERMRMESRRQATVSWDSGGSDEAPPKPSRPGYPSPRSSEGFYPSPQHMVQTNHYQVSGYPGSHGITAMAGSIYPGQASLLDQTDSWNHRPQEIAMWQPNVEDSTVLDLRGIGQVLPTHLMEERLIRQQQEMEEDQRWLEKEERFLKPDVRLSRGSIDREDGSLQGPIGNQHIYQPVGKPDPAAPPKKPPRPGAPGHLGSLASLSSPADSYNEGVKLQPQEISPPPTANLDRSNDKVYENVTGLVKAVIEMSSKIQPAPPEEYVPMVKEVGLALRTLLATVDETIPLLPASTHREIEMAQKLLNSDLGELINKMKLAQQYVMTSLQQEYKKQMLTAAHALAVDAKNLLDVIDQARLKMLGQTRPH
Sequence of Albumin (Bos taurus) (P02769 whole entry, looked up): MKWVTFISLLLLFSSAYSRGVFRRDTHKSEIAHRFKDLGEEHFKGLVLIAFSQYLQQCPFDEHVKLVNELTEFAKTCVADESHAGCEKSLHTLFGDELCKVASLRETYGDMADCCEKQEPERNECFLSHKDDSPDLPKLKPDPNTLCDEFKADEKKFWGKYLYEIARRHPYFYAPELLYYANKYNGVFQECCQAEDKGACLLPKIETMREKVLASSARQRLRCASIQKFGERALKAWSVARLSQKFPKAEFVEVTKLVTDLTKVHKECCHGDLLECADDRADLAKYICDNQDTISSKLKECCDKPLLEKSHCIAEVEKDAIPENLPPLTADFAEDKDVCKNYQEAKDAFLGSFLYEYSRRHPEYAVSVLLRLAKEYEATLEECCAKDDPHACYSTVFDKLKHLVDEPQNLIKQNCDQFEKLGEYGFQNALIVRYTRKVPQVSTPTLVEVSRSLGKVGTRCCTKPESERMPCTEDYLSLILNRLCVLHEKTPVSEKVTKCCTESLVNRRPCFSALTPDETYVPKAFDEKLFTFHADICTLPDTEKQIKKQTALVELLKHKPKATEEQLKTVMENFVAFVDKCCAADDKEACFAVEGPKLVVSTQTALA

Compound	composite z-score (Albumin (Bos taurus))	composite Z-score [1]	composite z-score [2]	composite z-score [3]	composite z-score [4]	composite z-score [5]	composite z-score [6]	composite z-score (Sam68 (KHDRBS1))	composite z-score [7]	composite z-score [8]	composite z-score [9]	composite z-score [10]	composite z-score [11]	composite z-score [12]	composite z-score [13]	composite z-score [14]	z-score [15]	composite z-score (Lefty1)	composite z-score [16]	z-score [17]
C=C[C@H](C)[C@@H](O)c1ccc(O)c2ccccc12	0.841	0.681 (inactive)	-0.191	0.291	0.493	0.165	0.361	-0.49	0.866	-1.04	1.25	-0.655	-0.432	-0.407	1.05	0.944	-0.401	0.246	0.545	-0.322 (inactive)
CC(C)C(=C=CC[C@H](O)c1cccc(OCCO)c1)C[C@H](O)COCc1ccccc1	-0.0081	1.64 (inactive)	0.119	-0.0562	0.235	1.22	-0.125	0.166	-0.101	0.0514	0.366	0.165	0.107	0.637	0.235	0.562	-0.241	0.554	-0.0699	0.209 (inactive)
CN(C)CCCNC(=O)[C@@]1(Cc2ccccc2I)c2ccccc2C(=O)N(Cc2ccccc2C(F)(F)F)[C@H]1c1ccc(CO)cc1	-0.212	0.179 (inactive)	-0.286	-0.146	0.662	2.4	0.557	1.02	-1.07	-0.17	0.984	0.794	0.17	0.836	-0.781	-1.16	0.117	-0.406	-0.203	0.606 (inactive)
CC1=C2[C@@H](CCc3ccccc3)OB(O)C[C@@H]2n2c(=O)n(-c3ccccc3)c(=O)n2C1	0.201	0.131 (inactive)	0.199	-0.11	0.478	0.224	0.0327	0.617	0.469	1	0.324	0.479	0.233	0.923	0.794	0.618	0.235	0.897	0.0099	-0.85 (inactive)
CC(C)NC(=O)[C@@H]1c2ccccc2C(=O)N(Cc2ccccc2Cl)[C@H]1c1ccc(CO)cc1	0.07	0.757 (inactive)	-0.205	-0.121	0.651	1.29	0.661	1.03	-0.296	-0.0903	3.06	0.247	-0.313	-0.629	-0.555	-0.222	2.55	-0.221	0.842	-1.08 (inactive)
CCOc1cc(C(O)C2C=CC3C(=O)N(c4ccccc4)C(=O)C3N2Nc2ccc([N+](=O)[O-])cc2)ccc1O (stereo not given)	0.839	-0.014 (inactive)	0.0488	-0.0666	0.865	1.78	0.502	0.874	-0.136	0.548	0.73	1.06	0.106	0.0405	0.165	0.0474	-1.52	0.107	0.14	-0.021 (inactive)
COC(=O)c1c(CC[C@@H](CO)NC(=O)N[C@@H](Cc2ccccc2)Cn2cc(C3(O)CCCCC3)nn2)oc(C(C)=O)c1C(=O)OC	0.357	-0.0293 (inactive)	0.0893	-0.0942	0.253	0.287	-0.0804	1.29	0.625	0.82	1.37	0.868	0.0673	0.307	0.691	0.957	-0.941	1.31	-0.267	0.896 (inactive)
CN1C(=O)C2C=CC(C(O)c3ccccn3)N(Nc3ccccc3)C2C1=O (stereo not given)	-0.0756	0.0956 (inactive)	0.0711	-0.14	0.727	0.446	0.456	0.656	0.288	0.37	0.621	0.302	-0.187	1.03	0.563	0.213	-0.633	0.125	0.489	-1.12 (inactive)
COc1ccc([Si](C)(C)[C@@H]2[C@@H](CCn3cc([C@H](O)c4ccccc4)nn3)O[C@]3(C(=O)N(Cc4cccc(N5CCOC5=O)c4)c4ccccc43)[C@H]2C)cc1	-0.424	0.25 (inactive)	-0.259	-0.175	-0.208	-0.359	-0.0364	-0.217	-1.14	-0.348	-1.11	-0.576	-0.753	-1.23	-1.68	-0.977	2.14	-1.31	-0.452	-1.5 (inactive)
CC(C)C(O)C1C=CC2C(=O)N(c3ccccc3)C(=O)C2N1Nc1ccc(C#N)cc1 (stereo not given)	1.03	2.09 (inactive)	0.276	0.0883	0.842	2.73	0.997	1.26	-0.387	1.19	1.68	1.14	0.0162	1.01	0.97	0.598	0.192	-0.265	1.12	-0.555 (inactive)
C=CCOC(=O)[C@@H]1[C@H]2C(=O)O[C@H](c3ccccc3)[C@H](c3ccccc3)N2[C@H](c2ccc(OCCOC(=O)[C@@H]3C[C@@H]4C(=O)N[C@@H](Cc5ccccc5)C(=O)N4[C@@H]3c3cccc(OCCO)c3)cc2)[C@@]12C(=O)Nc1ccc(I)cc12	-0.912	-0.292 (inactive)	-0.0328	-0.0389	0.537	1.1	0.283	1.31	1.11	0.795	0.351	0.675	0.184	0.199	1.33	1.55	-0.917	0.951	0.181	0.152 (inactive)
COC(=O)C[C@@H]1C[C@H](C)[C@]2(O1)C(=O)N(Cc1ccccc1)c1ccc(NC(C)=O)cc12	-0.211	-0.209 (inactive)	-0.116	-0.185	-0.153	0.117	-0.0791	-0.506	0.343	0.0104	0.716	0.453	-0.183	0.458	0.431	0.471	-1.05	0.488	-0.259	0.0257 (inactive)
O=C1O[C@H](c2ccccc2)[C@H](c2ccccc2)N2[C@H]1[C@@H](C(=O)O)[C@]1(C(=O)Nc3ccc(C#CC4=CCCCC4)cc31)[C@H]2c1ccc(OCCO)cc1	0.638	0.0759 (inactive)	0.133	-0.0523	0.537	2.01	1.48	1.29	0.494	1.18	0.463	1.24	0.638	0.98	1.26	0.919	-2.57	1.28	1.1	-9.5 (active)
COCCOC(=O)N1C(=O)[C@@]2(c3cc(C#CCNC(N)=O)ccc31)[C@H](c1ccc(OCCO)cc1)N1[C@H](c3ccccc3)[C@H](c3ccccc3)OC(=O)[C@H]1[C@@H]2C(=O)N1CCc2cc(OC)c(OC)cc2C1	-1.03	-0.0505 (inactive)	0.112	-0.0349	0.22	0.592	0.127	0.498	0.756	0.878	0.276	0.665	0.145	0.531	1.38	1.2	-1.41	0.658	0.848	-0.702 (inactive)
N#Cc1ccc(NN2C(C(O)c3cccs3)C=CC3C(=O)N(c4ccccc4)C(=O)C32)cc1 (stereo not given)	0.536	0.388 (inactive)	0.144	-0.0136	0.817	2.28	0.672	1.01	-0.0869	1.02	-0.272	0.685	0.421	0.71	0.556	-0.216	0.989	-0.257	0.578	-0.589 (inactive)
[N-]=[N+]=Nc1ccccc1[C@H]1OC(c2ccc(OCCCO)cc2)=N[C@@]1(CCS(=O)(=O)c1ccccc1)C(=O)O	0.622	0.254 (inactive)	-0.0647	0.0278	0.419	2.77	0.425	0.0569	-0.378	0.475	1.2	0.478	0.042	0.773	0.395	0.174	-1.72	-0.782	0.85	-12.4 (active)
CCOC(=O)C1=CCC(c2ccc([N+](=O)[O-])cc2)N(S(=O)(=O)c2ccc(C)cc2)C1 (stereo not given)	0.261	0.448 (inactive)	0.0351	-0.0439	0.408	1.12	0.279	0.377	-0.0439	0.666	0.711	0.915	0.801	-0.0411	0.261	-0.277	1.15	-0.023	0.44	1.95 (inactive)
